Assay results as given in PubChem BioAssay AID1159580 (chemical genetic matrix, 2015).
In all, about 5,500 compounds went through this assay and about 2,000 (36%) were called active. About 18% were inconclusive and are not listed. Rule as the data show it: active = normalized growth mostly below about 0.91 (no sharp cut-off); inconclusive = no clear call, values can overlap the other calls; inactive = mostly above about 0.92. The list shows a part of the results.

Experiment: chemical genetic growth profiling, strain panel (AID 1159580);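 also: tested at 20 µM; growth read once vehicle control cultures reached saturation at 30 °C; 1 = growth at the plate median or of vehicle wells; lower values mean less growth of the strain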
Conditions: S. cerevisiae deletion strains, growth OD
[1] = locus YAL040C, strain CLN3, hits give low values
[2] = locus YDR363W, strain ESC2, hits give low values
[3] = locus YER002W, strain NOP16, hits give low values
[4] = locus YNL175C, strain NOP13, hits give low values
[5] = locus YNL197C, strain WHI3, hits give low values
[6] = locus YNL224C, strain SQS1, hits give low values
[7] = locus YOR083W, strain WHI5 (second series), hits give low values
[8] = locus YPL055C, strain LGE1, hits give low values

Measured: normalized growth

CN(C)CC[C@@H](c1ccc(Cl)cc1)c1ccccn1
inactive: [1] 1 | [2] 1 | [3] 0.998 | locus YGR078C, strain PAC10, hits give low values 1.01 | [4] 1.01 | [5] 1 | [6] 0.999 | [7] 1.01 | [8] 1.01

OC[C@H]1NC[C@@H](O)[C@@H]1O
inactive: [1] 0.993 | locus YCL061C, strain MRC1 (second series), hits give low values 1 | [2] 1.02 | [3] 0.998 | locus YGR229C, strain SMI1, hits give low values 1.02 | locus YNL153C, strain GIM3, hits give low values 0.999 | [4] 0.991 | [5] 1 | [6] 0.992 | [7] 1.01 | [8] 0.996 | locus YPL241C, strain CIN2, hits give low values 1.01
